This passage reports growth inhibition results from PubChem BioAssay (NCI).

Assay [1] can be described thus: NCI Yeast Anticancer Drug Screen. Data for the mec2-1 strain (AID 157). The following applies: S. cerevisiae mec2-1 strain, at 50.0 µM, hits give high values. In outline: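 Strain: mec2-1 (DNA repair/cell cycle alteration). Compound exposure, then growth measured; inhibition expressed relative to vehicle.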
A short description of assay [2]: NCI Yeast Anticancer Drug Screen. Data for the sgs1 mgt1 strain (AID 161).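 Further: 0% = growth of cultures given vehicle only.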 The note with it: S. cerevisiae sgs1 mgt1 strain, at 50.0 µM, hits give high values. In outline:
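Inhibition of yeast growth, normalised to vehicle-treated controls, is reported for a strain bearing genetic alterations in DNA damage repair.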

Assay [3] is described as follows: NCI Yeast Anticancer Drug Screen. Data for the cln2 rad14 strain (AID 165).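 Further: 0% = growth equal to vehicle treated cultures.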 The following applies: S. cerevisiae cln2 rad14 strain, at 50.0 µM, hits give high values. In outline:
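Compounds are applied to the cln2 rad14 yeast strain, and growth is then compared with that of vehicle-treated cultures to give inhibition.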

The nature of assay [4]: NCI Yeast Anticancer Drug Screen. Data for the bub3 strain (AID 167). The following applies: S. cerevisiae bub3 mutant strain, at 50.0 µM, hits give high values. In outline:
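Screening used yeast with an engineered genetic alteration affecting cell cycle control. Compound-exposed cultures were compared with vehicle cultures, and reduced growth was taken as inhibition.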

Assay [5] can be described thus: NCI Yeast Anticancer Drug Screen. Data for the mlh1 rad18 strain (AID 175). The following applies: S. cerevisiae mlh1 rad18 strain growth inhibition; at 50.0 µM; hits give high values. In outline:
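Read-out is yeast growth inhibition, calculated against vehicle-only controls. The compound was applied to a strain engineered with DNA damage repair alterations.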

The panel holds about 79,000 compounds, 15% with a hit somewhere; the sample as a whole holds those more often. Unmarked numbers belong to inactive results. Calls of active or inactive are those of the source. No stated cut-off is given here; in the data, active means growth inhibition above about 70%; inactive means the rest.

As for `CCCCCCCCOCC1S(=O)(=O)OCCOS1(=O)=O`, the growth inhibition in assay [1] was -17.6%; in assay [2], -50.7%; in assay [3], -53.8%; in assay [4], -24.4%; in assay [5], -2.3%.
On to `COC(=O)C(C#N)(CCc1ccc([N+](=O)[O-])cc1)CCc1ccc([N+](=O)[O-])cc1`, for which the growth inhibition in assay [1] is -4.25%; in assay [2], 3%; in assay [3] it was -6.7%; in assay [4], 5.6%; in assay [5], 25.9%.
For `O=C(O)CN1CCCCC1` the same measures were 5.5%, -3.8%, -27.1%, -4.1% and -6.65%.
For `C[N+](C)(Cc1ccccc1)c1ccccc1`, in that order: -6%, -0.15%, -34.9%, 4.1% and -11.2%.
For `CCOC(=S)SC(=S)SC(=S)OCC` the same measures were -27.1%, 2.6%, -27.8%, -7.75% and -22.2%.
In the case of `O=C(Nc1ccccc1)C1(Cl)CCCCC1`, the growth inhibition in assay [1] is -7.35%; in assay [2], -8.7%; in assay [3] it was -16.9%; in assay [4], -4.7%; in assay [5], 1.8%.
On to `O=C(/C=C/c1ccccc1O)c1ccccc1`, for which the growth inhibition is -15.7% in assay [1]; 3.2% in assay [2]; 1.9% in assay [3]; -5.2% in assay [4]; -24.6% in assay [5].
Consider `CCCCC1CCC2CCCCC2C1` (stereo not drawn), for which the growth inhibition is -2.5% in assay [1]; -8.05% in assay [2]; -18.1% in assay [3]; -11.2% in assay [4]; 8% in assay [5].
As for `CCOC(=O)Nc1cc(Cl)c2nnn(C(=O)OCC)c2n1`, the growth inhibition in assay [1] was 98.2% (active); in assay [2], 97.9% (active); in assay [3], 90.7% (active); in assay [4], 96.7% (active); in assay [5], 97.6% (active).
For `COc1ccc(N=Cc2c(O)c(O)c(C(C)C)c3cc(C)c(-c4c(C)cc5c(C(C)C)c(O)c(O)c(C=Nc6ccc(OC)cc6)c5c4O)c(O)c23)cc1` the same measures were 1.75%, -12.2%, -18.4%, -5.75% and -6.2%.
Consider `CN(C)C(=O)CCCC(=O)c1cccc([N+](=O)[O-])c1`, for which the growth inhibition was 3.5% in assay [1]; 3.7% in assay [2]; 10.6% in assay [3]; 16% in assay [4]; -13.3% in assay [5].
With `COc1ccc(C(=O)N/N=C/c2cccc(OC)c2OC)cc1`, the growth inhibition was -4.75% in assay [1]; -20.1% in assay [2]; -26.2% in assay [3]; 13.1% in assay [4]; -41.8% in assay [5].
As for `Cc1ccccc1C(C#N)/C(=N/NC(N)=S)C(=O)Nc1c(C)cccc1C` (stereo not drawn), the growth inhibition was 2.5% in assay [2], -12.4% in assay [3], -17.2% in assay [4] and -31.1% in assay [5].
For the molecule `O=C(O)c1ccccc1-c1ccccc1C(=O)O`, the growth inhibition in assay [1] was -9.6%; in assay [2] it was -10.9%; in assay [3], -41.2%; in assay [4], -1.8%; in assay [5], 9%.
For `CCCCCCC[CH2][Sn]1([CH2]CCCCCCC)[O]C2C(CO)OC(n3ccc4c(N)ncnc43)C2[O]1` (stereo not drawn), in that order: 15.2%, 18.1%, 70.2% (active), 4.45% and -0.85%.
With `C=CCNC(=S)Nc1cccc(O)c1`, the growth inhibition was -11.6% in assay [1], -11.6% in assay [2], -10.9% in assay [4] and -2.55% in assay [5].
In the case of `CC1(C)C2C/C(=N/O)C(=O)C1C2` (stereo not drawn), the growth inhibition in assay [1] is 4.05%; in assay [2] it was 8.8%; in assay [3], 14.6%; in assay [4] it was -16.9%; in assay [5] it was -20.2%.
Regarding `O=c1cc(C=Nc2cccc(Br)c2)[nH]c(=S)[nH]1`, the growth inhibition was -17.4% in assay [1]; -15.4% in assay [2]; -24.8% in assay [3]; -10.1% in assay [4]; -10% in assay [5].
For `COC1(NS(=O)(=O)c2ccc(C)cc2)CC1` the same measures were -25.2%, -12.1%, -39.1%, 10.4% and -3.85%.
For `CCOC(=O)CCC(NC(=O)c1ccc(OCc2ccc3nc(OC)c(OC)nc3c2)cc1)C(=O)OCC` (stereo not drawn), the growth inhibition in assay [1] is -17.9%; in assay [2], -21.6%; in assay [3], 5%; in assay [4], -4.75%; in assay [5] it was 13.2%.
In the case of `COC(=O)C1(C)C=CC(=O)C2(C)C1C(O)C1OC3CC(c4ccoc4)C(C)=C3C1(C)C2CC(=O)O` (stereo not drawn), the growth inhibition in assay [1] is -7%; in assay [2] it was 20.1%; in assay [3] it was 12.4%; in assay [4], 10.8%; in assay [5] it was -21.3%.
Turning to `Cc1nn(C)c(=O)c2nn(-c3ccccc3)c(C)c12`, the growth inhibition in assay [1] was 3.4%; in assay [2], 14.8%; in assay [3] it was 14.3%; in assay [4], 20.8%; in assay [5] it was 1.25%.
For `Cc1cc(=O)cc(-c2ccccc2)[nH]1`, in that order: -11.3%, -12.5%, -37.3%, -2.5% and 6.55%.
On to `CCCCNC(=S)N(CCCC)CCCC`, for which the growth inhibition was 18.2% in assay [1]; 10.3% in assay [2]; -16.2% in assay [3]; 30.9% in assay [4]; 13.1% in assay [5].
Consider `N#CCCNc1ccc2c(c1)Cc1ccccc1-2`, for which the growth inhibition in assay [1] was 3.4%; in assay [2] it was 18.6%; in assay [3], -14.2%; in assay [4], 12.4%; in assay [5], -27.5%.
Consider `CSc1nc(NC2OC(CO)C(O)C(O)C2O)cc(=O)[nH]1` (stereo not drawn), for which the growth inhibition in assay [1] was 4.2%; in assay [2] it was 2.85%; in assay [3] it was -9.8%; in assay [4], 7.5%; in assay [5], -2.9%.
Take `Cc1ccc(S(=O)(=O)N/N=C2\CCC3CC2C3(C)C)cc1` (stereo not drawn): the growth inhibition in assay [1] is 2.05%; in assay [2], -14.2%; in assay [3], -20.1%; in assay [4] it was -6.05%; in assay [5], 5.95%.
For `CCOC1OC(C2COC(=S)O2)C(O)C1O` (stereo not drawn), in that order: -2.15%, 7.85%, -4.1%, -0.15% and 13.6%.
